# Experimental data as given in article PMC8384837, “Expanding the binding specificity for RNA recognition by a PUF domain”.
# Residue numbers refer to the chain shown, from its start.
# Experiments:
# Test in all cases: yeast three-hybrid, YBZ-1, SC-Leu-His + 0.5 mM 3-AT, 4 days
# Conditions in all cases: tags: N-Gal4 AD-HA kept; label: inside an RPR1-promoter hybrid RNA with tandem MS2 sites; ssRNA
# [1] = molecular target: T1, PUM1 PUF domain R6-DWE (Homo sapiens, UniProt Q14671 828-1176, N1043D;Y1044W;Q1047E)
# T1 sequence: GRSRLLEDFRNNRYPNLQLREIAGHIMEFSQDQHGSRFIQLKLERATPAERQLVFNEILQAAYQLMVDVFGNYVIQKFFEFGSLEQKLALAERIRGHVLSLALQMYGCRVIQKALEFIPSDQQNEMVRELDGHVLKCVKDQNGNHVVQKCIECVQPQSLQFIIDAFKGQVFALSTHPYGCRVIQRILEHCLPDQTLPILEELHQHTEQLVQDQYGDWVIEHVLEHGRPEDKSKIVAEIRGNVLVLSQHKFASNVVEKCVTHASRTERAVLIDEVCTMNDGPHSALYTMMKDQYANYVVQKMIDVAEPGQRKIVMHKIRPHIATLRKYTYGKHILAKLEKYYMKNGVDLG
# Summary of the method: (§1)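 Pumilio-1 PUF domain libraries, randomized at the three base-contacting residues of each repeat, were co-expressed with matching RNA elements from a centromeric plasmid in strain YBZ-1, which carries a LexA–MS2 coat fusion and a HIS3 reporter. Transformants grew for four days on SC-Leu (input) or on SC-Leu-His + 0.5 mM 3-AT (selection), and the repeat regions were PCR-amplified and Illumina-sequenced. The interaction score is the log change in variant frequency from input to selection. That logarithm is base 2, with a pseudocount of 1 where a variant was absent.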
# [2] = molecular target: T2, PUM1 PUF domain R6-VYL (Homo sapiens, UniProt Q14671 828-1176, N1043V;Q1047L)
# T2 sequence: T1 sequence with D216V, W217Y, E220L
# Summary of the method: as §1
# [3] = molecular target: PUM1 PUF domain R1-NKR (Homo sapiens, UniProt Q14671 828-1176, S863N;R864K;Q867R)
# Summary of the method: as §1
# [4] = molecular target: PUM1 PUF domain R3-VYD (Homo sapiens, UniProt Q14671 828-1176, C935V;R936Y;Q939D)
# Summary of the method: as §1
# [5] = molecular target: PUM1 PUF domain R3-GFL (Homo sapiens, UniProt Q14671 828-1176, C935G;R936F;Q939L)
# Summary of the method: as §1
# [6] = molecular target: PUM1 PUF domain R4-WGT (Homo sapiens, UniProt Q14671 828-1176, N971W;H972G;Q975T)
# Summary of the method: as §1
# [7] = molecular target: PUM1 PUF domain R5-PRD (Homo sapiens, UniProt Q14671 828-1176, C1007P;Q1011D)
# Summary of the method: as §1
# [8] = molecular target: PUM1 PUF domain R5-AFY (Homo sapiens, UniProt Q14671 828-1176, C1007A;R1008F;Q1011Y)
# Summary of the method: as §1
# [9] = molecular target: PUM1 PUF domain R4-NRV (Homo sapiens, UniProt Q14671 828-1176, H972R;Q975V)
# Summary of the method: as §1
# [10] = molecular target: PUM1 PUF domain R5-RND (Homo sapiens, UniProt Q14671 828-1176, C1007R;R1008N;Q1011D)
# Summary of the method: as §1
# [11] = molecular target: PUM1 PUF domain R3-SRL (Homo sapiens, UniProt Q14671 828-1176, C935S;Q939L)
# Summary of the method: as §1
# [12] = molecular target: PUM1 PUF domain R4-WGR (Homo sapiens, UniProt Q14671 828-1176, N971W;H972G;Q975R)
# Summary of the method: as §1
# [13] = molecular target: PUM1 PUF domain R3-CFD (Homo sapiens, UniProt Q14671 828-1176, R936F;Q939D)
# Summary of the method: as §1
# [14] = molecular target: PUM1 PUF domain R3-FCS (Homo sapiens, UniProt Q14671 828-1176, C935F;R936C;Q939S)
# Summary of the method: as §1
sequence,measurement,setting,value
GGCUAGAACUAGUGGAUCCCCCGGCGCCCGGCGGCUCGAGCCCGGGUAAGUGAAAAUAGUCUGCAUGCCGCCGGGCGCCAUGCCUGCAGGUCGACUCUAGAAAACAUG,binding signal,[1],2.98 log2 enrichment (interaction score)
same,binding signal,[2],6.07 log2 enrichment (interaction score)
GGCUAGAACUAGUGGAUCCCCCGGCGCCCGGCGGCUCGAGCCCGGGUAAGUGUAAAUGGUCUGCAUGCCGCCGGGCGCCAUGCCUGCAGGUCGACUCUAGAAAACAUG,binding signal,[3],1.8 log2 enrichment (interaction score)
GGCUAGAACUAGUGGAUCCCCCGGCGCCCGGCGGCUCGAGCCCGGGUAAGUGUAAAUAGUCUGCAUGCCGCCGGGCGCCAUGCCUGCAGGUCGACUCUAGAAAACAUG,binding signal,[4],6.46 log2 enrichment (interaction score)
same,binding signal,[5],4.38 log2 enrichment (interaction score)
same,binding signal,[6],3.43 log2 enrichment (interaction score)
same,binding signal,[7],3.41 log2 enrichment (interaction score)
same,binding signal,[8],2.38 log2 enrichment (interaction score)
same,binding signal,[9],1.46 log2 enrichment (interaction score)
same,binding signal,[10],0.31 log2 enrichment (interaction score)
same,binding signal,[11],3.65 log2 enrichment (interaction score)
same,binding signal,[12],0.32 log2 enrichment (interaction score)
same,binding signal,[2],0.58 log2 enrichment (interaction score)
same,binding signal,[13],3.85 log2 enrichment (interaction score)
GGCUAGAACUAGUGGAUCCCCCGGCGCCCGGCGGCUCGAGCCCGGGUAAGUGUAAGUAGUCUGCAUGCCGCCGGGCGCCAUGCCUGCAGGUCGACUCUAGAAAACAUG,binding signal,[14],5.25 log2 enrichment (interaction score)
GGCUAGAACUAGUGGAUCCCCCGGCGCCCGGCGGCUCGAGCCCGGGUAAGUGUAUAUAGUCUGCAUGCCGCCGGGCGCCAUGCCUGCAGGUCGACUCUAGAAAACAUG,binding signal,[6],4.02 log2 enrichment (interaction score)
same,binding signal,[9],2.52 log2 enrichment (interaction score)
same,binding signal,[12],3.49 log2 enrichment (interaction score)
